High-throughput results as filed in PubChem BioAssay.
RORgamma inh – qHTS for inhibitors of ROR gamma transcriptional activity | 310,000 compounds, 5.4% hits | Drosophila S2 Gal4-RORgamma UAS-luciferase reporter, 20 h | Potency, µM (titrated, usually from 53.6 µM), inactives show top-dose activity change, negative = inhibition, most hits filed as inhibitors; further: nearly all actives have a fitted effect of over 60% in size
Target sequence (P51450 whole entry, looked up, the tested form may be a part): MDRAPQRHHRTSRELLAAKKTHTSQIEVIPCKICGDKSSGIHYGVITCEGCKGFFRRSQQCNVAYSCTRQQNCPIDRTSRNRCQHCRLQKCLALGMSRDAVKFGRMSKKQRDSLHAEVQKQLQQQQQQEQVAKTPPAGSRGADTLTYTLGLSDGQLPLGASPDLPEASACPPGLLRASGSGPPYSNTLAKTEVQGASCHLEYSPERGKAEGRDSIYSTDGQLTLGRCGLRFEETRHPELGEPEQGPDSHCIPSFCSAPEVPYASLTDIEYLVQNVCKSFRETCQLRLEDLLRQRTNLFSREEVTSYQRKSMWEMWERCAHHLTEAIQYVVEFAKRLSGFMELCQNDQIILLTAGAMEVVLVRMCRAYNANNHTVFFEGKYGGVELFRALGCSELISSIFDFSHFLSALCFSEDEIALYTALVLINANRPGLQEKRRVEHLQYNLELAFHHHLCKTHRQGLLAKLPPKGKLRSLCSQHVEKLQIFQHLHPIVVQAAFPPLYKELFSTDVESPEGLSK
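Read-out: Photinus luciferase luminescence; inhibitors lower reporter signal. Insect Schneider cells with Gal4-ROR gamma fusion under metallothionein promoter, UAS reporter; 700 uM final copper sulfate induction, 20 hr, ambient temperature.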
Gal4-VP16 FLuc – VP16 counterscreen qHTS for inhibitors of ROR gamma transcriptional activity; AID 2546, 2010; 310,000 compounds, 3.5% hits; Drosophila S2 Gal4-VP16 UAS-luciferase, luminescence, 20 h; Potency, µM (titrated, usually from 53.6 µM), inactives show at the highest dose activity, negative = inhibition, hits mostly inhibitors;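 further: Gal4-VP16 expression switched on by copper sulfate through the metallothionein promoter; nearly all actives have a fitted effect of over 50% in size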
Luc counter – Counterscreen for Luciferase (Kinase-Glo TM) Inhibition; Luciferin 4-monooxygenase (Photuris pensylvanica), Q27757; Kinase-Glo luciferase, ATP luminescence, 8 min; Potency, µM (highest dose often 38.3 µM), for inactives: at the highest dose activity change, negative = inhibition, most hits filed as inhibitors; 200,000 compounds, 0.28% hits; AID 1379, 2008; further: nearly all actives have a fitted effect of over 60% in size
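Luminescence was the read-out, taken after 8-minute incubation at ambient temperature. Luciferase turned over luciferin with 10 uM ATP in imidazole pH 7.2 buffer containing KCl, MgCl2, Tween 20 and BSA.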
Starred values were filed as active, the others as inactive; u = inconclusive; x = no result given; [ ] = remark or other dose. Sampled rows, rich in hits. Any-hit rate of the full collection: about 6.2%. The call rests on the fitted dose curve; in most records, active means well fitted curve in the direction sought with a large enough effect; inconclusive means small, poorly fitted or top-dose-only effect, or another doubt; inactive means no such curve, though single readings can be large; an effect the other way counts as inactive or inconclusive. On the % scale 0 is the no-effect control and ±100 the full control effect; potency means the concentration at half of the fitted maximal effect.

SMILES	RORgamma inh	Gal4-VP16 FLuc	Luc counter
COC(=O)N1CCC2(CCCN(C(=O)Nc3cccc(F)c3)C2)CC1	-11%	-5%	-4%
COc1cccc(/C=N/NC(=O)CNC(=O)c2ccco2)c1O	1.6µM*	20µM*	x
COc1ccc(-c2nc3cnc(N4CCOCC4)nc3n(C3CC3)c2=O)cc1	-17%	6%	x
COc1cc(/C=N/NC(=O)c2cc(O)cc(O)c2)ccc1OC(=O)c1ccccc1	-29%	-3%	x
COc1ccc2nc(Nc3nc4cc5c(cc4s3)OCO5)sc2c1	4.5µM*	11µM*	4%
O=C(/C=C/c1ccc(O)c(O)c1)c1ccc(O)cc1O	-43%	0%	x
CCN(CC)C(=S)SCC(=O)c1ccccc1	6%	-7%	6%
O=C(NCc1ccccc1)C(=O)Nc1nc(C23CC4CC(CC(C4)C2)C3)cs1	7.9µM*	7.1µM*	0%
COCCNC(=S)NNC(=O)c1ccco1	-30%	9%	-3%
Nc1nc(SCC(=O)Nc2cccc(Oc3ccccc3)c2)n[nH]1	u	-6%	-3%
CC1=CCC2C(=O)N(Cc3ccccc3)C(=O)C2C1 (stereo not drawn)	-36%	-2%	0%
O=C1OC(c2ccccc2)=NC12CC2c1ccc(Cl)cc1 (stereo not drawn)	10µM*	5µM*	0%
CNC(=O)CSc1nnc(-c2cccs2)o1	4%	1%	1%
COc1cc2c(cc1NC(=O)COC(=O)CNC(=O)c1ccccc1)oc1ccccc12	11µM*	6.3µM*	x
CCOc1ccc(CN(CCC#N)C(=S)NC(=O)c2ccccc2)cc1	0.4µM*	0.45µM*	2%
O=C(c1cccc(F)c1)N1CCC2(CC1)CCN(C(c1ccccc1)c1ccccc1)CC2	13%	4%	1%
COc1ccc(N2CCN(C(=S)NC(=O)c3cccs3)CC2)c([N+](=O)[O-])c1	0.32µM*	1.4µM*	2%
CCOC(=O)C(NC(C)=O)C(=O)Nc1ccc(C(C)(C)C)cc1 (stereo not drawn)	-18%	-8%[10 µM]	2%
CCOC(=O)c1nccnc1C(=O)Nc1ccc(C(F)(F)F)cc1	13%	-8%	1%
CC(C)(C)C(=O)NC(=S)Nc1ccc(Cl)c(C(=O)O)c1	u	6%	-5%
COC(=O)[C@@H](NC(=O)O[C@@H]1C(=O)c2cc(OC)ccc2O[C@H]1c1cccc(OC)c1)C(C)C	23%	-13%	3%
CCc1ccccc1NC(=S)N1CCN(c2ccccc2F)CC1	7.1µM*	u	x
COc1cc(C(C#N)N2N=C(c3ccccc3)CC2c2ccccc2)ccc1O (stereo not drawn)	7.9µM*	-93%	-1%
Cc1ccccc1CN1C(=O)c2ccccc2S1(=O)=O	-1%	5%	x
COc1ccc(C(=O)OCCNC(=O)c2ccncc2)cc1OC	34%	0%	1%
SMILES	RORgamma inh	Gal4-VP16 FLuc	Luc counter
Cc1ccc(-n2cc(CCCCCCCCC(=O)O)nn2)cc1	16%	-7%	x
O=C(NC1CC1)c1ccc(-c2nc3ccccc3s2)s1	7.9µM*	u	u
COC(=O)c1ccc(-n2ccnc2)cc1	-17%	u	0%
COc1ccc(CNc2nc(-c3ccc(N(C)C)cc3)nc3ccccc23)c(OC)c1	5µM*	5µM*	x
CNC(=O)/C(C#N)=C/c1c(N2CCCCCC2)nc2ccccn2c1=O	8%	0%	x
COc1ccc(-c2nc3cnc(N(C)C)nc3n(Cc3ccc(F)cc3)c2=O)cc1	17%	-8%	x
COc1ccccc1-n1c(-c2ccc(F)cc2)coc1=O	-7%	8%	x
C=CCOc1c(Br)cc(CNn2cn[nH]c2=S)cc1OC	10µM*	-2%	0%
O=C(NC(=S)Nc1ccc(CN2CCOCC2)cc1)c1cccc([N+](=O)[O-])c1	u	u	-4%
CCc1nnc(N/N=C/c2cc(Br)c(O)cc2O)n1N	10µM*	11µM*	x
CC(=O)Nc1ccc(S(=O)(=O)N2CCC(NC(=O)C(Cc3cccc(F)c3)NC(C)=O)CC2)cc1 (stereo not drawn)	0%	5%	x
CC(=O)OCC1OC(C#Cc2ccc(C(C)(C)C)cc2)C=CC1OC(C)=O (stereo not drawn)	-8%[10 µM]	-14%[10 µM]	x
Cc1cc(C(=O)N2CCCC(CO)(Cc3ccc(F)cc3)C2)c(C)o1 (stereo not drawn)	9%	-13%	x
CCCCC(=O)Nc1ccc2c(c1)oc1ccccc12	-21%	-2%	2%
O=C(NC1CC1)C1=C[C@@H](C2CCCCC2)C[C@@H](OCCCCO)O1	31%	-4%	x
c1ccc(Oc2ccc3ccccc3n2)cc1	7%	8%	-6%
O=C1NC[C@H](Cc2ccc(O)cc2)N(CC2CCCCC2)C1=O	-10%	4%	x
C=CCOc1c(/C=N\NC(N)=O)cccc1OC	5%	-2%	x
COc1ccc(C)cc1NC(=O)CCS(=O)(=O)c1ccc2c(c1)oc(=O)n2C	2%	1%	x
O=C(c1ccco1)N1N=C(c2ccc(Cl)cc2)CC1(O)C(F)(F)F (stereo not drawn)	u	5.6µM*	2%
O=C(c1ccc(-c2ccccc2)cc1)N1CCN(c2ncccn2)CC1	43%	-10%	2%
C[C@H]1C(=O)N(S(=O)(=O)c2ccccc2[N+](=O)[O-])[C@H]1c1ccc(-c2ccccc2)cc1	0%	9%	x
COc1ccccc1OCCSc1nc(C)c(Cc2ccccc2)c(=O)[nH]1	-22%	-2%	x
CCOC(=O)C1=C(O)c2ccccc2C(=O)/C1=C\c1ccc(CC)cc1	4.5µM*	-1%[0.365 µM]	-11%
Cc1cc(Br)cc(C)c1NC(=S)NC(=O)CC(C)C	4.5µM*	7.9µM*	-2%
SMILES	RORgamma inh	Gal4-VP16 FLuc	Luc counter
C/C(=N\Nc1ncc(Cl)cc1Cl)c1ccc(OC(F)F)cc1	11µM*	u	6%
Cc1nn(-c2ccccc2)c2c1C1(C(=O)N(C(C)C)c3ccccc31)C(C#N)=C(N)O2 (stereo not drawn)	u	u	-2%
CC(=O)c1cccc(NC(=O)c2ccc3c(c2)CCN3S(=O)(=O)c2ccccc2)c1	u	13µM*	x
O=C(Cc1ccccc1)N/N=C/c1ccc[nH]1	13µM*	-16%	x
COc1ccc(C(=O)N2CCC3(CCCN(Cc4ccc(C#N)cc4)C3)CC2)cc1	18%	-8%	1%
O=C1OCCC1Sc1nnc(-c2ccc(Br)cc2)o1 (stereo not drawn)	u	u	1%
Cn1cccc1C(=O)N1CCC2(CC1)CN(Cc1ccc(C#N)cc1)C2	-3%	-4%	-1%
CC(c1cccs1)N(Cc1ccco1)C(=O)Nc1ccc(Cl)c(Cl)c1 (stereo not drawn)	42%	-6%	-4%
Cc1ccc(OCC(=O)NCCC2=CCCCC2)cc1	-1%	-3%	1%
O=C(c1cccc(N2CCCC2=O)c1)N1CCN(c2cccc(Cl)c2)CC1	5%	-1%	x
CNC(=S)NNC(=O)c1sccc1C	0%	-4%	2%
CC1=C(C(=O)OC2CCCCC2)C(c2cccnc2)n2nnnc2N1 (stereo not drawn)	24%	16µM*	-5%
